System: ACVR2B
Settings: concentration: 1 μM, replicates: in singlicate; n = 1
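Further: KINOMEscan kinase panel screen.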

Row | SMILES | %Inh
1 | CCCCc1nn2ncccc2c1-c1ccnc(NC2CC2)n1 [GW684374] | 0%
2 | COC(=O)C(NC(=O)NC1CCN(c2ccnc(Nc3ccc(F)cc3)n2)C1)c1ccccc1 (stereo not shown) [GSK1379712] | 11%
3 | O=c1cc(N2CCOCC2)nc2n(Cc3ccccc3F)ccn12 [GSK2297428] | 0%
4 | COc1cc2ncnc(Nc3cccc(Br)c3)c2cc1OC.Cl [GI230329] | 0%
5 | CS(=O)(=O)Cc1ccc(Nc2nccc(-c3c(-c4cccc(NC(=O)C5CCCCC5)c4)nn4ncccc34)n2)cc1 [GSK350559] | 0%
6 | Cc1cnc(N)c(/C=C/c2cncc(C(=O)NCCc3ccc(Cl)cc3Cl)c2)c1.Cl [GSK190937] | 0%
7 | CS(=O)(=O)CCNCc1nc(-c2ccc3ncnc(Nc4ccc5c(cnn5Cc5ccccc5)c4)c3c2)cs1.Cl.Cl [GW569716] | 0%
8 | CC[C@@H]1CO[C@H](C(=O)Nc2ccccc2)CN1c1cc(-c2ccc3c(N)n[nH]c3c2)nc(NC)n1 [GSK2376236] | 0%
9 | CC(=O)c1c(C)c2cnc(Nc3ccc(N4CCNCC4)cn3)nc2n(C2CCCC2)c1=O | 0%
10 | COc1ccc(-c2coc3ccc(-c4nnc(C)o4)cc23)cc1 | 0%
11 | Cc1c(Cn2c(C)c(C)n3c(=O)cc(N4CCOCC4)nc23)cccc1C(F)(F)F [GSK2328680] | 0%
12 | CNc1cc(-c2ccc3c(N)n[nH]c3c2)nc(N)n1 [GSK2224810] | 56%
13 | Cc1ccc(NC(=O)c2ccc(Cl)cc2)cc1-c1ccc(C(=O)Nc2ccncc2)cc1 [GSK1398467] | 10%

Source: PMC5540273 (PLoS ONE, 2017)
